Values joined by “and” are separate entries in the source; they are usually repeats but may differ in a detail not shown here. Equal entries are not always repeated. Results filed as inconclusive are left out. Active and inactive are the calls of the source. Rule for the calls, unless noted: active = hit-call score of the fitted dose curve at least 0.9, where 1 is the maximum; inconclusive = response in the unintended direction; inactive = score below 0.9.
Tests used:
[1] = biological target: human Norepinephrine Transporter (NET), SLC6A2 (gene 6530) (UniProt P23975); experiment: NVS_TR_hNET: NovaScreen (NVS) Transporter Assay for human Norepinephrine Transporter (NET) (AID 2283377);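 note: cell-free membrane protein extracted from CHO cells expressing human NET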;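 for AC50: displacement of radioligand from human NET seen as loss of scintillation signal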
Summary of the method: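 Scintillation counts of filter-retained radioligand served as the readout, taken 1 h post-dosing in a cell-free CHO-derived system. Test chemicals ran first at 25 uM in duplicate; confirmed hits were retested across concentrations.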

[2] = biological target: Estrogen receptor (Homo sapiens) (UniProt P03372); experiment: OT_ERa_GFPERaERE_0480: Odyssey Thera (OT) 8-hour HeLa Transcription Induction Assay for Estrogen Receptor (AID 2283381; active = hit-call score of the fitted dose curve at least 0.9, where 1 is the maximum; inactive = score below 0.9)
Summary of the method: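 HeLa cells dosed with compound and imaged by fluorescence microscopy at 8 h; GFP induction from an ERE reporter quantified by high-content image analysis and fitted as gain of signal against DMSO baseline.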

[3] = biological target: Estrogen receptor (Homo sapiens) (UniProt P03372); experiment: OT_ERa_GFPERaERE_0120: Odyssey Thera (OT) 2-hour HeLa Transcription Induction Assay for Estrogen Receptor (AID 2283382)
Summary of the method: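 HeLa cells were dosed with test chemical and read 2 hours later for GFP-ERα/ERE-linked fluorescent protein induction by fluorescence microscopy. Gain-of-signal was fitted relative to DMSO baseline, quantified by high content image analysis.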

[4] = biological target: Bile acid receptor (Homo sapiens) (UniProt Q96RI1); experiment: OT_FXR_FXRSRC1_0480: Odyssey Thera (OT) 8-hour HEK293T Protein-Complementation Assay for Farnesoid X receptor/SRC-1 Co-activator (AID 2283383)
Summary of the method: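 HEK293T cells expressing FXR and SRC-1 fused to reporter fragments were dosed with compound for 8 h; fluorescence from the reconstituted reporter marked co-activator recruitment. Gain of signal was fitted against the DMSO baseline.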

[5] = biological target: human Dopamine Transporter (DAT), SLC6A3 (gene 6531) (UniProt Q01959); experiment: NVS_TR_hDAT: NovaScreen (NVS) Transporter Assay for human Dopamine Transporter (DAT) (AID 2283374);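 note: activity means loss of bound radioligand signal relative to DMSO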
Summary of the method: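 Test chemicals were first screened in duplicate at 25 uM, with actives retested as concentration series. Displacement of a specific radioligand from cell-free human dopamine transporter was measured after 1 h by filtration and scintillation counting.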

[6] = biological target: rat Serotonin Transporter (SERT), Slc6a4 (gene 25553) (UniProt P31652); experiment: NVS_TR_rSERT: NovaScreen (NVS) Transporter Assay for rat Serotonin Transporter (SERT) (AID 2283375)
Summary of the method: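 Radioligand displacement, filter scintillation readout; rat forebrain membrane prep, 1 h post-dose. Single-conc 25 uM duplicate screen, then concentration-response on actives. Loss of signal vs DMSO baseline.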

[7] = biological target: Estrogen receptor beta (Homo sapiens) (UniProt Q92731); experiment: OT_ER_ERbERb_1440: Odyssey Thera (OT) 24-hour HEK293T Protein-Complementation Assay for Estrogen Receptor-beta/-beta Homodimer (AID 2283380);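 note: fluorescence gain from ER beta LBD homodimer complementation read by laser scanning cytometry; scored as signal increase over DMSO baseline for both agonists and antagonists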
Summary of the method: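 Fluorescence increase, nuclear for agonists or whole-cell for antagonists, relative to DMSO vehicle, quantified by laser scanning cytometer after fixation and Draq5 staining. Readout from 24 h treatment of HEK293T cells carrying complementation-paired ER beta LBD (aa 310-547).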

[8] = biological target: Bile acid receptor (Homo sapiens) (UniProt Q96RI1); experiment: OT_FXR_FXRSRC1_1440: Odyssey Thera (OT) 24-hour HEK293T Protein-Complementation Assay for Farnesoid X receptor/SRC-1 Co-activator (AID 2283384)
Summary of the method: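 HEK293T cells were dosed with compound and read 24 h later by fluorescence intensity from protein-fragment complementation reporting FXR/SRC-1 co-activator interaction. Gain of signal was fitted relative to DMSO negative control as baseline.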

[9] = biological target: Agonist Androgen Response Element (ARE), AR (gene 367) (UniProt P10275); experiment: OT_AR_ARELUC_AG_1440: Odyssey Thera (OT) 24-hour CHO-K1 Luciferase Assay for Agonist Androgen Response Element (ARE) (AID 2283379)
Summary of the method: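 Agonist mode, 24 h exposure in CHO-K1 ARE-luciferase cells; values reflect luminescence induction over vehicle.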

[10] = biological target: mouse Estrogen Receptor alpha (Era), Esr1 (gene 13982) (UniProt P19785); experiment: NVS_NR_mERa: NovaScreen (NVS) Nuclear Receptor Binding Assay for mouse Estrogen Receptor alpha (Era) (AID 2283378);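 note: hit means loss of bound radioligand signal relative to DMSO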
Summary of the method: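 Filter scintillation counts of bound radioligand, measured 18 h post-dose, gave the readout; decreased signal relative to DMSO controls indicated displacement from mouse Era. Primary screen ran in duplicate at 25 uM; active chemicals were retested across concentrations.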

Measured: AC50

Bile acid receptor (Homo sapiens), sequence (Q96RI1 whole entry, looked up, the tested form may be a part): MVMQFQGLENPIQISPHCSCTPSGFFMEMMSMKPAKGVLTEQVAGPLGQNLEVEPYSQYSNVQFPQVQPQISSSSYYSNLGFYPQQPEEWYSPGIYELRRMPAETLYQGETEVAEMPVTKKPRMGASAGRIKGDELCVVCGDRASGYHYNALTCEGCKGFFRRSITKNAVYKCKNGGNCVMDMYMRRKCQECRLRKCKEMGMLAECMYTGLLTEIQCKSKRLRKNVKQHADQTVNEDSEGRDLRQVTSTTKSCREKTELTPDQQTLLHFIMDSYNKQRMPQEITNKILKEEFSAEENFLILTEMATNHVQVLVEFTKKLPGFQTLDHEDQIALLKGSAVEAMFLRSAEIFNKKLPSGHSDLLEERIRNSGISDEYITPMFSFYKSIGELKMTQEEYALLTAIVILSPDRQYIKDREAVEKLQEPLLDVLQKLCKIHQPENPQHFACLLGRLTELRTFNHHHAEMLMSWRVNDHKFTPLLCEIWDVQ
Estrogen receptor (Homo sapiens), sequence (P03372 whole entry, looked up): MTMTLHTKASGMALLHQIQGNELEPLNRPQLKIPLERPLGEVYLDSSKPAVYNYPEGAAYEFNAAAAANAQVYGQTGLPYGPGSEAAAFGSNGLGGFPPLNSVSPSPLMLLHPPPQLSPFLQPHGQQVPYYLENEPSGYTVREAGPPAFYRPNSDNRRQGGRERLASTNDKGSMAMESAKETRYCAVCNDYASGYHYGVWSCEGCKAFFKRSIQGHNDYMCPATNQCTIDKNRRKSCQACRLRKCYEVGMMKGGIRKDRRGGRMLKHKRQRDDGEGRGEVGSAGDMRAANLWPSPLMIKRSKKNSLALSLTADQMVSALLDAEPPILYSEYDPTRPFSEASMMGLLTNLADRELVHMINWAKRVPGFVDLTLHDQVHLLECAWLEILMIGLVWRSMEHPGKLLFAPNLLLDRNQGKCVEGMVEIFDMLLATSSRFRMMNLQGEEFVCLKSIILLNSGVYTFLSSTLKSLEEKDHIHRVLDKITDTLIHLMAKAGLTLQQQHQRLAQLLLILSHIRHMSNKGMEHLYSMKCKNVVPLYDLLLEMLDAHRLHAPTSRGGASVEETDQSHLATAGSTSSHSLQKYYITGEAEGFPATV
human Dopamine Transporter (DAT), SLC6A3 (gene 6531), sequence (Q01959 whole entry, looked up): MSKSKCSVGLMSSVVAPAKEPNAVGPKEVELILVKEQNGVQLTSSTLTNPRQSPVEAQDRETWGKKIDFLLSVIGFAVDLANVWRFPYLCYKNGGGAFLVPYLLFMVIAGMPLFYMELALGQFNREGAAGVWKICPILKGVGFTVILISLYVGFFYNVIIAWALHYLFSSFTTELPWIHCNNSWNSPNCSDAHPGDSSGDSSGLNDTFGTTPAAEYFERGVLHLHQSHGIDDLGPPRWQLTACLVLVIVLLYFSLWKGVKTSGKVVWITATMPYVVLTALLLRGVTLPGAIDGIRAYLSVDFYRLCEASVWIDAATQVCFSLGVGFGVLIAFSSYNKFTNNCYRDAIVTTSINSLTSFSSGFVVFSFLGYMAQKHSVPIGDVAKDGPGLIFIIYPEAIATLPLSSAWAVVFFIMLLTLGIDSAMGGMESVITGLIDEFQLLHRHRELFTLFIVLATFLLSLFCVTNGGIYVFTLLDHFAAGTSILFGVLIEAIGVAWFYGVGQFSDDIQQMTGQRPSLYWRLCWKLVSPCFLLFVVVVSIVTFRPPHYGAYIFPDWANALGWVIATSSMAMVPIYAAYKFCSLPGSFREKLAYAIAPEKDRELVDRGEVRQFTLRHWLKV
human Norepinephrine Transporter (NET), SLC6A2 (gene 6530), sequence (P23975 whole entry, looked up): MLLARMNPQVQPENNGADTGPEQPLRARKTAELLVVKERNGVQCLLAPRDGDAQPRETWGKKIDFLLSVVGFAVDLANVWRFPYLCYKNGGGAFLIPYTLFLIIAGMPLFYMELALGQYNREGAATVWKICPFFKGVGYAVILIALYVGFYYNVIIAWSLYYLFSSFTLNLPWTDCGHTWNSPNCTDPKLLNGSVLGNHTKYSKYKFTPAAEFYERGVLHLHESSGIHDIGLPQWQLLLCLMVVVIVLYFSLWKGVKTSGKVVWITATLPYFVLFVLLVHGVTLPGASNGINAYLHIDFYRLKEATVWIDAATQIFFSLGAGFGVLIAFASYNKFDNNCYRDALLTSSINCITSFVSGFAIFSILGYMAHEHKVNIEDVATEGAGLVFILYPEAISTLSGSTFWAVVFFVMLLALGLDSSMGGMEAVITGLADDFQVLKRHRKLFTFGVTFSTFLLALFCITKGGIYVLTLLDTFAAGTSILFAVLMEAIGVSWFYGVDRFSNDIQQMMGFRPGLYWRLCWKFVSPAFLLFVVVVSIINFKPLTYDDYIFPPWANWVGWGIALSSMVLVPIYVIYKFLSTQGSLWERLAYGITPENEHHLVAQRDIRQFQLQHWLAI
Agonist Androgen Response Element (ARE), AR (gene 367), sequence (P10275 whole entry, looked up): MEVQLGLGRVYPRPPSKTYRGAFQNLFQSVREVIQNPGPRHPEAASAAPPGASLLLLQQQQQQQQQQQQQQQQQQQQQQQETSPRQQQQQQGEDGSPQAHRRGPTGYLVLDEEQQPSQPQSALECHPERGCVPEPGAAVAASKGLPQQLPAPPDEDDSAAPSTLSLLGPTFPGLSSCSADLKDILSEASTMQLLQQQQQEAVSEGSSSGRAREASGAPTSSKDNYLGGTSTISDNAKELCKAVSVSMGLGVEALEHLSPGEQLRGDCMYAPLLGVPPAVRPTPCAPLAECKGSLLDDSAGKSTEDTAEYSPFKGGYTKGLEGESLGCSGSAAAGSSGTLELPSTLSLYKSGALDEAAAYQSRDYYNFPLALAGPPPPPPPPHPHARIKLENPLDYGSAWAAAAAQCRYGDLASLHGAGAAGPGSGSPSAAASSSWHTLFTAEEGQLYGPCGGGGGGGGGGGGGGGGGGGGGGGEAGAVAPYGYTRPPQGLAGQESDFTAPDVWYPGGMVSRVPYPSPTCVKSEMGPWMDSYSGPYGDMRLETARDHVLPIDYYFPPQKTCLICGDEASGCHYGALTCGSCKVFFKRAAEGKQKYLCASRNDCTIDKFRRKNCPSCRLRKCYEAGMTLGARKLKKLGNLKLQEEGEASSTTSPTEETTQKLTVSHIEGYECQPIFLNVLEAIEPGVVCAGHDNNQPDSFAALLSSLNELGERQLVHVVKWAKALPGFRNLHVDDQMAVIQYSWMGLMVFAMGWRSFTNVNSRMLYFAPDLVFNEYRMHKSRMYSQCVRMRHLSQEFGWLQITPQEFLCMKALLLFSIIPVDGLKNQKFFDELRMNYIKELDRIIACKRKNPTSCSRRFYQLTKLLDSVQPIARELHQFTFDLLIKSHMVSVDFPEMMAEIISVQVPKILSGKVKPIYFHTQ
rat Serotonin Transporter (SERT), Slc6a4 (gene 25553), sequence (P31652 whole entry, looked up): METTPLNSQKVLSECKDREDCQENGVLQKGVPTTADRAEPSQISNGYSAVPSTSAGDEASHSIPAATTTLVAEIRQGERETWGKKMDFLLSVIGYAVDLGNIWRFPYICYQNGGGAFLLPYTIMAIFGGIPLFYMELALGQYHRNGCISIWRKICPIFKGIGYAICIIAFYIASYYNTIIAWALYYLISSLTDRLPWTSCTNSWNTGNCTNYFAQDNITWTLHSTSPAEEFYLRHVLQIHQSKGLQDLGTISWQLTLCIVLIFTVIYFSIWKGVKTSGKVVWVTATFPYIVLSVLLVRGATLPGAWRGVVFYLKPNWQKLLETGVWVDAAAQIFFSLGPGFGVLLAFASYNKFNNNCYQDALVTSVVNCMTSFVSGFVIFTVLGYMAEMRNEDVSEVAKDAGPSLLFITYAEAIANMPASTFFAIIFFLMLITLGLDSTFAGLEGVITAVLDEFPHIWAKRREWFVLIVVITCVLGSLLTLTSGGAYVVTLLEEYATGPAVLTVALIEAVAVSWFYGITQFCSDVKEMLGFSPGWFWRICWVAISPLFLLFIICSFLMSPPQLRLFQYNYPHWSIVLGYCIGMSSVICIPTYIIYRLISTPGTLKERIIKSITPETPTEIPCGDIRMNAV
Estrogen receptor beta (Homo sapiens), sequence (Q92731 whole entry, looked up, the tested form may be a part): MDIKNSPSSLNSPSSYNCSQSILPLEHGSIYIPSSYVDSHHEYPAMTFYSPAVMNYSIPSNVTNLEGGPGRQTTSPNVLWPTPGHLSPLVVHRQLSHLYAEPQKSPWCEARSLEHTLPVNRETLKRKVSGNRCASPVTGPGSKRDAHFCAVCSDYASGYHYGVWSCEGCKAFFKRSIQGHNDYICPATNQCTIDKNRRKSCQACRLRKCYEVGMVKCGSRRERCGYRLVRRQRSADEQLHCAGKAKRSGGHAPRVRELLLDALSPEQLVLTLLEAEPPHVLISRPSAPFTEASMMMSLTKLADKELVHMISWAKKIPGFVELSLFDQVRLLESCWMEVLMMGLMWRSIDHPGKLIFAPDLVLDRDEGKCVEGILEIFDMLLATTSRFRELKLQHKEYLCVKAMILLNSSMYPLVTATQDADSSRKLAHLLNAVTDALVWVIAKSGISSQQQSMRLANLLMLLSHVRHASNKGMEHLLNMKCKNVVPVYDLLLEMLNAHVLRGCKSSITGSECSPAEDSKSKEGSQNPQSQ
mouse Estrogen Receptor alpha (Era), Esr1 (gene 13982), sequence (P19785 whole entry, looked up): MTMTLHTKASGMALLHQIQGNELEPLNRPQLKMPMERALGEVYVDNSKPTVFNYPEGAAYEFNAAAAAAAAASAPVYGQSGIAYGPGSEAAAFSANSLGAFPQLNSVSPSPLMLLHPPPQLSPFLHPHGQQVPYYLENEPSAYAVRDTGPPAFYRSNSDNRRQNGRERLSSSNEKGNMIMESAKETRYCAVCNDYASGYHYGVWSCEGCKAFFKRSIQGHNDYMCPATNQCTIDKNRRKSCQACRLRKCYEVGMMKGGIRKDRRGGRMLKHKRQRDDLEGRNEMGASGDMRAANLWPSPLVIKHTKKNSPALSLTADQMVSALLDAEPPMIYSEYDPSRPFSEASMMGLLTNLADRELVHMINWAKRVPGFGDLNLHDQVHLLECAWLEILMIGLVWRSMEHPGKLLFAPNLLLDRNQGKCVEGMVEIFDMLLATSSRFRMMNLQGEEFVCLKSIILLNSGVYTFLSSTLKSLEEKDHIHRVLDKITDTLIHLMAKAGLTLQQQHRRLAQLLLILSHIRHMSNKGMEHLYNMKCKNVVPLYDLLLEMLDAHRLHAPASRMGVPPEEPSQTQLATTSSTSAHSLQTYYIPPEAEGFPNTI

O=C(O)CN(CC(=O)O)CC(=O)O
inactive: [1] | [2] | [3] | [4]

COC(=O)[C@H]1[C@H]2C[C@@H]3c4[nH]c5cc(OC)ccc5c4CCN3C[C@H]2C[C@@H](OC(=O)c2cc(OC)c(OC)c(OC)c2)[C@@H]1OC
active: [1] 5.72 µM

CCc1nc(N)nc(N)c1-c1ccc(Cl)cc1
active: [5] 0.754 µM | [6] 9.78 µM | [1] 2.23 µM
inactive: [7] | [2] | [3] | [4] | [8]

CCN(CC)CCOc1ccc(C(=C(Cl)c2ccccc2)c2ccccc2)cc1
active: [6] 7.45 µM | [7] 60.4 nM and 53.3 nM and 30.6 nM
inactive: [9]

CC(COCC(C)OC(=O)c1ccccc1)OC(=O)c1ccccc1 (configuration not stated)
inactive: [7] | [8]
active: [5] 19.2 µM | [4] 19.4 µM

O=Cc1ccccc1C=O
inactive: [9] | [7] | [2] | [3]
active: [1] 7.28 µM

CC(C)OC(=O)C(C)(C)Oc1ccc(C(=O)c2ccc(Cl)cc2)cc1
active: [4] 12.8 µM | [8] 7.72 µM
inactive: [5] | [10] | [7] | [2] | [3]

CSc1ccc(Oc2ccc(S(N)(=O)=O)cc2CN(C)C)cc1C
active: [5] 4.52 µM | [6] 0.00229 µM | [1] 4.12 µM | [8] 26.5 µM
inactive: [10] | [9] | [7] | [2] | [3] | [4]

Cc1cc(Cc2ccc(N)c(C)c2)ccc1N
active: [5] 8.53 µM | [1] 6.22 µM | [7] 64.1 µM | [4] 50 µM | [8] 66.7 µM
